Compound activity: PubChem BioAssay, National Center for Advancing Translational Sciences (NCATS)
Marburg entry inh: Marburg virus entry inhibition. 1.8% of 300,000 active. Marburg virus pseudotyped entry inhibition, cell reporter. AID 540276. Potency, µM (top dose mostly 37.8 µM), for the others: at the highest dose activity change, negative = inhibition, usual class: inhibitors; calls by dose curve; tested in HEK293 cells
Sm TGR block: S. mansoni TGR enzyme inhibition; purified TGR, DTNB reduction, TNB absorbance 405 nm; Potency, µM (titrated, usually from 114 µM), without a hit: at the highest dose activity change, negative = inhibition, usual class: inhibitors; 3% of 360,000 active; further: nearly all actives have a fitted effect of over 60% in size
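Kinetic colorimetric format: TGR-catalysed, NADPH-driven DTNB reduction monitored via TNB absorbance. Enzyme dispensed at 20 nM; compound exposure 15 min at room temperature before reaction start.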
Lassa entry inh: inhibitors of Lassa virus binding or cell entry. Potency, µM (series often up to 37.9 µM), for inactives: at the highest dose activity change, negative = inhibition, hits mostly inhibitors. Lassa virus pseudotype entry inhibition, cell reporter. 1.2% of 300,000 active; calls by dose curve; tested in HEK293 cells; further: nearly all actives have a fitted effect of over 50% in size
HCV inhibitor: inhibitors of hepatitis C virus infection. Potency, µM (doses to about 41.8 µM), for the others: top-dose activity change, negative = inhibition, most hits filed as inhibitors. Huh7.5.1 HCVcc-Cre infection, luciferase reporter, 44 h. AID 651820. 3.4% of 340,000 active
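Whole-lifecycle infectious HCVcc-Cre system; cells 1,000/well, compound then virus (~0.5 moi) added 4 h after plating, 44 h culture. Luciferase read 15 sec following 15 min substrate incubation, room temp.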
FMDV inh: foot and mouth disease virus antiviral activity; Potency, µM (highest dose often 57.9 µM), for the others: at the top dose activity change, negative = inhibition, hits mostly inhibitors; AID 1159524; 1.2% of 410,000 active; FMDV antiviral cell-based qHTS; calls by dose curve; tested in HEK293T cells; further: read-out not given here; nearly all actives have a fitted effect of over 45% in size
RE007 growth inh: less growth of the S. pombe RE007 Vpr strain. S. pombe RE007 Vpr strain, BacTiter-Glo ATP luminescence, 24 h. Potency, µM (highest dose often 92.2 µM), for inactives: top-dose activity change, negative = less growth, most hits filed as inhibitors. 0.21% of 360,000 active; active means well fitted falling curve with a large enough effect; inconclusive means small, poorly fitted or top-dose-only effect; inactive means no such curve, though single readings can be large or run the other way; further: nearly all actives have a fitted effect of over 50% in size
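Fission yeast strain RE007, carrying one chromosomally integrated HIV-1 vpr copy, was seeded at OD 0.01 in PMG+AL medium with 23 nL pinned compound. After 24 h at 30 °C and 99% humidity, viability was read by BacTiter-Glo luminescence.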
Numbers without * were called inactive; u = inconclusive; x = no result given; ! = a repeat was not active; [ ] = dose if it differs, or a comment. Hits are enriched below; roughly 7.2% of the tested compounds scored in any of these assays. Unless noted, the call rests on the fitted dose curve; in most records, active means well fitted curve in the direction sought with a large enough effect; inconclusive means small, poorly fitted or top-dose-only effect, or another doubt; inactive means no such curve, though single readings can be large; an effect the other way counts as inactive or inconclusive. On the % scale 0 is the no-effect control and ±100 the full control effect; potency means the concentration at half of the fitted maximal effect.

SMILES	Marburg entry inh	Sm TGR block	Lassa entry inh	HCV inhibitor	FMDV inh	RE007 growth inh
COc1ccccc1Nc1nc(NCCO)nc(N)c1[N+](=O)[O-]	u	0%	-10%	-78%	-20%	-3%
Cc1ccc(-n2ncc(C(=O)N3CCN(C4CCCCC4)CC3)c2C2CCN(C(=O)OC(C)(C)C)CC2)cc1	x	0%	u	x	-23%	x
CCCCc1nc(N2CCN(C(=O)c3ccco3)CC2)c(C#N)c2c1CCCC2	x	-5%	x	14µM*	u	10%
C[C@@H]1Cc2ccccc2N1NC(=O)c1ccc(Cl)c(S(N)(=O)=O)c1	5%	x	x	x	x	x
CC(=O)c1c(C)[nH]c(C(=O)OCC(=O)Nc2cc(Cl)ccc2[N+](=O)[O-])c1C	-2%	-3%	x	10µM*	28µM*	7%
CCCCCCOc1ccc(CN2CCN(C)CC2)cc1	u	-9%	u	1.8µM*	-25%	2%
Cc1c(Cc2ccc3c(c2)OCO3)sc(NC(=O)c2ccc3ccccc3c2)c1C(N)=O	0%	-4%	-9%	u	12%	-7%
COc1ccccc1C(=O)Nc1ccc(S(=O)(=O)N2CCN(C)CC2)cc1	10%	x	12%	0%	-1%	32%
Cc1ccccc1OCCn1c(C)nc2ccccc21	u	3%	-17%[46.1 µM]	5.6µM*	-28%	u
COc1ccc2c(c1)C(=O)/C(=C/C=C/c1ccccc1)CC2	1%	45µM*	-3%	0%	6%	-14%
CCOC(=O)c1c(C)nc2sc3c(c2c1-c1ccc(OC)cc1)NC(c1ccccc1)NC3=O (centres undefined)	-16%	-1%	0%	u	u	26%
COc1cccc(Cn2c(=O)n(-c3cc(C)cc(C)c3)c(=O)c3oc4ccccc4c32)c1	x	3%	1%[46.1 µM]	x	-20%	x
C=CCn1c(CCC(=O)O)ccc1-c1ccccc1	-4%	45µM*	19%	10%	x	5%
COc1cccc2cc(-c3csc(-c4ccc(Cl)cc4)n3)c(=O)oc12	x	51%	20%[46.1 µM]	x	16%	x
Cc1noc(C)c1CSc1nc2ccccc2[nH]1	14%	0%	5%	18%	-14%	15%
c1ccc2c(c1)OCC(CNc1ncnc3sccc13)O2 (centres undefined)	u	-10%	-31%	1µM*	u	20%
CC1(C)Cc2c(C#N)c(N3CCN(C(=O)c4ccccc4)CC3)nc(-c3ccco3)c2CS1	-16%[46.1 µM]	3.2µM*	-25%	u	-9%	-9%
Cc1ccccc1OCC(O)Cn1c2ccccc2c2ccccc21 (centres undefined)	u	6%	u	7.9µM*	x	u
CCN(CC)S(=O)(=O)c1cccc(C(=O)NCCc2ccccc2)c1	u	x	-8%	-20%	16%	15%
C=CCNC(=O)/C(=C/c1ccco1)NC(=O)c1ccc(Br)o1	21%[46.1 µM]	20µM*	-18%	19%	14%	3%
CCn1cc(S(=O)(=O)c2cccc(C)c2)c(=O)c2cc(F)c(N3CCCC(C)C3)cc21 (centres undefined)	x	1%	6%[46.1 µM]	x	8%	x
Cc1cc(C)n(S(=O)(=O)/C=C/c2ccccc2)n1	5.2µM*	-22%	u	u	-28%	13%
O=C(/C=C/c1ccco1)N1CCN(S(=O)(=O)c2ccc(F)c(F)c2F)CC1	27%	5µM*	u	7%	-14%	14%
COc1cc(-c2nc3ncccn3c2Nc2ccc(C)cc2C)ccc1O	u	-1%	-29%[46.1 µM]	x	-13%	x
COc1ccccc1N1CCN(C(=O)CSc2ncnc3scc(-c4ccccc4)c23)CC1	u	5%	6.3µM*	u	u	-5%
SMILES	Marburg entry inh	Sm TGR block	Lassa entry inh	HCV inhibitor	FMDV inh	RE007 growth inh
Cc1noc(C)c1C(=O)N1CCC1(C)C(=O)NS(=O)(=O)c1ccccc1C(F)(F)F (centres undefined)	x	x	x	x	5%	3%
Cc1sc2nc(CN3CCCC3)nc(NCc3ccncc3)c2c1C	u	40µM*	8%	7%	15%	-13%
Cc1c(C(=O)NCCCN2CCCC2=O)cnn1-c1ncc2c(n1)-c1ccccc1CC2	x	x	x	x	29%	x
O=C1CC(SCc2nc3ccccc3[nH]2)C(=O)N1c1cccc(Cl)c1 (centres undefined)	u	u	2%	11%	3%	28µM*
CCN1CCN(S(=O)(=O)c2ccc(Cl)c(C(=O)NC(C)c3ccccc3Cl)c2)CC1 (centres undefined)	u	-10%	4%	u	-2%	-12%
COc1ccc2c(-c3ccc(SC)cc3)c(-c3ccc(S(C)(=O)=O)cc3)sc2c1	x	x	x	u	-14%	12%
COc1ccccc1C(=O)N/C(=C/c1ccco1)C(=O)Nc1cccc(C(=O)O)c1	19%[46.1 µM]	50µM*	x	31%	-3%	17%
CCOC(=O)N1CCN(C(=O)COC(=O)c2ccc(N(C)C)cc2)CC1	22%	x	2.5µM*	-9%	-11%	18%
O=C(c1n[nH]c2c1CCCC2)N1CCC(n2c(C3CCCO3)nc3ccccc32)CC1 (centres undefined)	x	x	x	x	-3%	x
Cc1ccc(/C=C/C(=O)c2ccc(O)cc2)cc1	u	-36%	8.9µM*	-12%	12%	-12%
O=C1CC(/C=C/c2ccco2)=Nc2ccccc2N1	3%	45µM*	15%	2%	-11%	0%
Cc1cccnc1NCc1ccc(O)c2ncccc12	u	0.28µM*	u	10µM*	-28%	-20%
CCC(=O)N1CCN(c2nc(CC)nc3sc4c(c23)CCCC4)CC1	-30%	3%	u	u	u	0%
Cc1cc(Br)ccc1NC(=O)c1sc2ncn(Cc3ccccc3Cl)c(=O)c2c1C	x	8%	-7%[46.1 µM]	x	-5%	x
CC1=NOC(=O)/C1=C/c1ccc(O)c(Cl)c1	4%[46.1 µM]	-19%	13%[46.1 µM]	16%	18µM*	-9%
Cc1cc(C)cc(N(C(=O)c2nsc(Cl)c2Cl)C(C(=O)NC2CCCC2)c2ccc(O)cc2)c1 (centres undefined)	u	1%	u	u	-16%	4%
